Assay results as given in the supplement of paper PMC6555819.

The sequences below were run on VDR:RXRa (NR concentration 270 nM, RXRa partner concentration 90 nM) (assay: PBM binding z-score (relative to random genomic background probes); higher = stronger binding; sequences stand for … in GC…GCGATTGACAGCGTAGAATGAAGG).
Description: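 Protein-binding microarray (Agilent 4x180K custom design, double-stranded 60-nt probes: 5' GC cap, 34-nt variable region, 24-nt constant primer region; full probe sequence given). Purified or IVT nuclear receptor:RXRα heterodimers (3:1 NR:RXRα, mostly 270:90 nM) or homodimers were incubated for 1 h in PBS with 2% milk and no ligand, then detected with Alexa488 antibodies. Fluorescence from o1-orientation probes (~5 replicates averaged) was converted to z-scores against 500 random hg19 background probes. Variable regions are seed direct-repeat (DR0–DR5) sites, all their single-nucleotide variants and half-site ablations.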

Sequence | PBM binding z-score
TCTAGCAGGCCAGAGGGTCAATCAAGAGGTACGG | 1.6
ACTAGCACGCCAAGGGTCACTCAAGATTAGTCCG | 2.97
CATCGGAGGACAACAGGAGGTCAGAGCTGCCAGA | 2.21
ATCTCTAGGTAACCAAATTCAGTGAATGCCGAAC | 0.296
TCTTGTAGATCAACAGGAGTTTAAGAAAGATCGA | 0.517
CCGAGTAGGTTATCGGGCATTCAGGCAACGGTGA | -0.386
GCTTACGGGTCAAGGGTTATAGCATGAATAGAAT | 4.33
ACTAGCAGGCCAGGGGTCACTCAAGATTAGTCCG | 4.42
CCTTACGGTTCACTCCAGGTTATAGCATCGGAGT | 3.4
CATACAGGGTCAGCTCGGCCAGAGTAGGGACGGC | 3.32
TCATATAGGTAATACAGGTGAAAGTCGGCATCTA | 1.31
TCGAGTAGGTTACCAATGGGGCCTTCAGCTTTCT | -0.371
CTTCCAAGGTCATAGGAGGTCAGTGAAGACAGAT | 6.66
AGTCAAAGTTCAGGACAAGGTAACGTAAAGCACG | 2.55
GCTATTAGATGAAAGGGCAACCGAATGATTCTCG | 0.125
AGTCAAAGTTCAGGACGAGGTAACGGAAAGCACG | 2.86
CCTCGGAGGACAGAAGCTCAGAGCTGTCCGCTTT | -0.941
CCTCGGAGGACAACAGGAGGTCAGAGCGGCCAGA | 2.92
CGTCCAAGGTCAGTGCTAGGTCAGTGAAAGCATT | 3.71
CATACAGGGTCAGGTAGGCCAGAGTAGGGACGGC | 3.35

Sequence | PBM binding z-score
CCTACTGGGCCAAAAAGGTCAGTGATGCCGATAA | 2.91
ATCGAAAGGTCGTAAGGTGAGTATACAGAAAGGC | 3.26
CAAACTAGGTCACCGGAGGGTCAAAGTCCGCATG | 5.82
CGTCAAAGTCCAACTAAGGTAACGTAAAGCACGC | 0.393
GCTATTAGTTGAAAGGGCAACCTAATGATTCTCG | 0.478
TCTCGGAAGACACGAAAGGTCAGAGCTCGACATC | 2.55
CGATCTAGGTCATCCAGGACAGTGAATACATTGA | 4.67
CGTCCACGGTCAATGCTAGGTCAGTGAAAGCATT | 0.36
CGTCCAAGGTCATTGCTAGGTCAGTGAAAGCATT | 5.53
TCTTGTAGATCAACGGGAGGTTAAGAAAGATCGA | 0.477
GGAACGAGGGCAAAGTTGACAGCATCTGTCGACG | 1.6
CCTACTGGGCCATCCGGTCATTGATATCAACGTT | 0.0642
CCTATTAGTTGACCATAATGGCAACCGAAGCTCG | 0.509
ATATGTAGGTTACATCCGGGTTATTCAGGCTATG | 1.68
AGAATGAGGTTATTAAGACCAGGGAATTGCGGTC | 1.69
CGTCCAAGGTCAGCATGTCAGTGAAAGCGACGTG | 2.49
GCTATTAGTTAAAAGGGCAACCGAATGATTCTCG | 0.193
ACTAGCAGGCCAAGTTTGGCTCACTCAAACAAAG | -0.767
CCTTACGGGTCACTGCAGGTTATAGCATCGGAGT | 4.19
GCATATAGGTAATACAAGGTGAAAGACCGATTGT | 0.319
